# Sampled rows, rich in hits. Any-hit rate of the full collection: about 12%.
# G9a block – G9a (human) methyltransferase inhibition; Q96KQ7; 8.8% of 350,000 active; Potency, µM (doses to about 102 µM), for the others: at the highest dose activity, negative = inhibition, actives largely listed as inhibitors; G9a H3K9 monomethylation, AlphaScreen, 2 h; AID 504332; note: % is set by controls: 0 for no effect and ±100 for the full control effect; nearly all actives have a fitted effect of over 75% in size
#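 Compounds were preincubated with 20 nM G9a for 15 min, after which biotinylated H3K9 peptide (500 nM) and SAM (20 uM) started a 2 h room-temperature reaction. Monomethylated product was quantified by antibody-based AlphaScreen chemiluminescence.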
# Sfp inh – inhibitors of Bacillus subtilis Sfp phosphopantetheinyl transferase; Q9F4F7; Biochemical Sfp PPTase activity, qHTS; Potency, µM, inactives show largest response in the series, negative = inhibition, usual class: inhibitors; 3.5% of 310,000 active; AID 1490;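 note: the enzyme is Sfp with the accession as filed and its product quenches rhodamine fluorescence; 0% = enzyme reaction without inhibitor and -100% = no enzyme wells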
#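 Compounds were incubated with enzyme (final 15 nM) for 15 min at room temperature before substrate addition started the reaction. Fluorescence at 525 nm excitation, 598 nm emission was recorded immediately and after 30 minutes.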
# JMJD2A Tudor inh – blocks the human JMJD2A Tudor domain. 4.4% of 390,000 active. O75164. AlphaScreen JMJD2A-Tudor / H3K4me3 peptide binding. Potency, µM (top dose mostly 114 µM), without a hit: at the highest dose activity change, negative = inhibition, hits mostly inhibitors; note: % is set by controls: 0 for no effect and ±100 for the full control effect; nearly all actives have a fitted effect of over 50% in size
# PLK1 PBD inh – inhibitors of human PLK1 polo-box domain binding; P53350; Plk1 PBD binding of FITC phosphopeptide, fluorescence polarization; Potency, µM, for the others: max response, negative = inhibition, usual class: inhibitors; 2.8% of 360,000 active; AID 720504; note: series mostly up to about 57 µM; % is set by controls: 0 for no effect and ±100 for the full control effect; nearly all actives have a fitted effect of over 65% in size
# BAZ2B inh – blocks human BAZ2B | Q9UIF8 | AlphaScreen BAZ2B-H3K14Ac peptide displacement | Potency, µM (highest dose often 114 µM), without a hit: at the highest dose activity change, negative = inhibition, usual class: inhibitors | 4.4% of 360,000 active | AID 504333; note: % is set by controls: 0 for no effect and ±100 for the full control effect; nearly all actives have a fitted effect of over 60% in size
#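 Protein-peptide AlphaScreen: BAZ2B 50 nM, b-H3K14Ac 50 nM, 1x PBS pH 7.4 + 0.01% Tween-20. Preincubation 30 min RT; cpd 30 min RT (top 110 uM); beads 20 min RT, light-protected.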
# HP1b chromo inh – HP1-beta chromodomain-methylated histone interaction inhibition; P83916; AlphaScreen HP1-beta / biotin-H3K9me3 peptide binding; Potency, µM (titrated, usually from 114 µM), for inactives: top-dose activity change, negative = inhibition, actives largely listed as inhibitors; 0.56% of 390,000 active; note: nearly all actives have a fitted effect of over 70% in size
#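 Compound inhibition of the preformed complex between 50 nM HP1-beta and 50 nM biotinylated H3K9me3 peptide was read by AlphaScreen. Buffer was PBS pH 7.4 with 0.01% Tween-20. Incubations ran 30 min at room temperature, with 10 ug/mL donor/acceptor beads.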
# The depositor's hits bear a star; ? = inconclusive; nt = no result given; [ ] = another dose, or the depositor's remark. Calls come from the whole dose curve; as a rule, active = well fitted curve in the direction sought with a large enough effect; inconclusive = small, poorly fitted or top-dose-only effect, or another doubt; inactive = no such curve, though single readings can be large; an effect the other way counts as inactive or inconclusive. Potency is the fitted concentration of half-maximal effect.
SMILES,G9a block,Sfp inh,JMJD2A Tudor inh,PLK1 PBD inh,BAZ2B inh,HP1b chromo inh
CCC(C)[C@@H](N)C(=O)N/N=C/c1cccc2nccnc12 (stereo partly specified),-42%,?,50µM*,-7%,79µM*,22%
CCOc1ccc2nc(Cl)c(C3CC(c4ccccc4)=NN3C(=O)CCC(=O)O)cc2c1 (stereo unspecified),11%[59 µM],nt,-30%,nt,-6%,21%
CCOc1ccc(CN(C)CC(=O)Nc2cccc(S(=O)(=O)N(C)c3ccccc3)c2)cc1,5µM*,-18%,22µM*,11%,nt,?
COc1ccc(/C=C/C(=O)N2CCCc3ccccc32)cc1,?,79µM*,-9%,3%,-27%,17%
CC(=O)Nc1cccc(-c2nnc(-c3ccccc3)o2)c1,8%[12.7 µM],11%,-20%[57.1 µM],-9%,9%,26%
Oc1cccc(/C=N/N2CCN(c3ccccn3)CC2)c1,nt,5%,-17%,-4%,-27%,17%
COCCSc1nnc(NS(=O)(=O)Cc2ccccc2)s1,?,8%,-8%,-21%,-22%,10%
Cc1ccc(NC(=O)/C=C/c2ccccc2)c(Br)c1,-5%[59 µM],nt,-3%,nt,-2%,14%
O=C(Nc1ccc2c(c1)OCO2)c1cc(C2CCCN(C(=O)C3CCCCC3)C2)on1 (stereo unspecified),nt,nt,nt,-4%,nt,nt
COc1ccc(OC)c(N=Nc2c(O)c3ccccc3[nH]c2=O)c1,nt,nt,?,-4%,nt,?
Cn1c(SCC(=O)Nc2ccc(N3CCOCC3)cc2)nnc1-c1ccco1,1%,13%,-21%,-11%,-23%,-15%
CCOC(=O)/C(C#N)=C1/C=CN(Cc2ccccc2)C=N1,19%,5%,-20%,-4%,9%,-1%
CN(C(=O)c1ccc(OC2CCN(CCc3ccccc3)CC2)cc1)C1CCCCC1,5%,21%,-24%,-23%,-14%,42%
COC(=O)c1c(NC(=O)CCCOc2ccccc2C)sc2c1CCC2,-23%[59 µM],nt,15%,nt,-25%,23%
CSc1nc(N)nc2c1ncn2CC(=O)N[C@H](CO)Cc1c[nH]c2ccccc12,nt,nt,-13%,-7%,nt,37%
CCn1c(C)c(C)c2cc(C(=O)NCc3ccc(N(C)C)cc3)ccc21,13µM*,nt,22µM*,nt,22µM*,?
CCOC(=O)C1CCCN(CC(=O)Nc2cc(C)cc(C)c2)C1 (stereo unspecified),50µM*,-2%,-11%,2%,-3%,20%
Cc1ccc(/C=N/NC(=O)c2ccccn2)o1,?,56µM*,-13%,3%,-2%,36%
Cc1ccc(SCC(Cc2ccccc2)N2CCN(C)CCC2=O)cc1 (stereo unspecified),nt,21%,-27%,nt,nt,15%
COC(=O)c1c(C)[nH]c(C(=O)CSc2ccc(Cl)cc2)c1C,3%[59 µM],6%,-26%,-25%,4%,52%
O=C(O)C(Cc1ccccc1)N1C(=O)/C(=C/c2cccc3ccccc23)SC1=S (stereo unspecified),?,-19%,nt,nt,56µM*,nt
COC(=O)COc1ccc(C2C(C(=O)OC)=C(C)NC3=C2C(=O)c2ccccc23)cc1OC (stereo unspecified),13µM*,nt,?,nt,25µM*,?
O=C(O)c1ccccc1C=NNc1ccccn1,nt,nt,28µM*,2%,nt,10%
O=C(O)c1cnn(-c2nc(-c3ccc(Cl)c(Cl)c3)cs2)c1C(F)(F)F,?,11%,-21%,27µM*,-23%,29%
O=C(CSc1nnnn1-c1ccccc1)NC(=O)Cc1ccccc1,13%[12.7 µM],nt,11%,5%,9%,33%
SMILES,G9a block,Sfp inh,JMJD2A Tudor inh,PLK1 PBD inh,BAZ2B inh,HP1b chromo inh
N#Cc1c(Nc2ccc(Cl)cc2)s[nH]c1=O,nt,50µM*,79µM*,?,-5%,-5%
Cc1c(C(=O)N2CCCCCC2)c(S(=O)(=O)NCc2ccc(Br)cc2)c(C)n1C,-31%[59 µM],nt,-34%,nt,?,-7%
O=C(Nc1cccc([N+](=O)[O-])c1)Nc1ccc2c(c1)CCC2,108%,-15%,-36%,-4%,8%,15%
COc1ccc(OC)c(CN2CCC(Cc3ccccc3)CC2)c1,nt,-22%,50µM*,1%,56µM*,?
C[C@@H](NC(=O)[C@@H]1Cc2ccccc2CN1)C(=O)NCc1ccco1,50µM*,-7%,-21%,-10%,?,20%
CCn1c(SCC(=O)NC2CCCC2)nc2c(c1=O)SCC2,nt,nt,nt,-10%,nt,nt
COc1ccc(CNCc2cc(OC)ccc2OC)cc1,13µM*,-9%,28µM*,3%,56µM*,-20%
Cc1[nH]n(-c2ccccc2)c(=O)c1-c1ccccc1,18%[59 µM],10%,-26%,-6%,nt,-11%
CCOc1ccc(N=Nc2ccc(O)c3ncccc23)cc1,40µM*,12%,?,-4%,?,-8%
CC1=NN(c2ccc(Cl)cc2)C(=O)/C1=C\c1cccn1-c1ccc(S(N)(=O)=O)cc1,10µM*,0%,22µM*,-16%,10µM*,?
O=C(COC(=O)C1CCCCC1)Nc1ccccc1OC(F)F,56%,-2%,11µM*,3µM*,nt,6%
CCN1C(=O)C2(C(C(=O)c3ccc(C)o3)=C(O)C(=O)N2CCCN2CCOCC2)c2ccccc21 (stereo unspecified),?,2.5µM*,-8%,-3%,15%,28%
Cc1cc(C)cc(C(=O)NC(CC(N)=O)c2ccc(NCC3CC3)c([N+](=O)[O-])c2)c1 (stereo unspecified),79µM*,6%,-12%,4%,5%[57.1 µM],33%
O=C(CSc1nccn1-c1ncc(C(F)(F)F)cc1Cl)c1ccc(Br)cc1,?,0%,-18%,2.4µM*,-33%,-12%
Cc1ccc(NCC(=O)N/N=C/c2cccn2C)cc1,nt,5%,?,-9%,40µM*,-26%
O=C(CCNC(=O)c1ccc(Br)o1)NCc1ccc(Cl)cc1,-5%,10%,-7%,-3%,-3%,33%
CCOc1ccc(NS(=O)(=O)c2c(C)nc3sc(CC)nn3c2=O)cc1,-40%[59 µM],-2%,-10%,1%,2%,34%
CCN(CC)c1nc2ccccc2nc1C(=O)Nc1cc(OC)c(OC)c(OC)c1,0%[59 µM],nt,?,nt,?,12%
CCCN(CCC)S(=O)(=O)c1ccc(C(=O)Nc2cc3oc4ccccc4c3cc2OC)cc1,-11%[59 µM],4%,-4%,-4%,6%,14%
Cc1nnc(NCc2ccc(F)cc2)c2c1nnn2Cc1ccccc1Cl,-3%[59 µM],nt,-8%,nt,3%,39%
Cc1cccc(N2CCN(C(=O)Cn3nc(C)n4cccc4c3=O)CC2C)c1 (stereo unspecified),-3%,7%,-3%,-1%,9%,29%
C/C(=N/NC(=O)c1ccccc1)C1=C(O)CC(C)(C)CC1=O,nt,-2%,-1%,-16%,-11%,35%
COc1ccccc1NS(=O)(=O)c1ccc(O)c(NC(=S)NCC2CCCO2)c1 (stereo unspecified),nt,25µM*,-14%,13µM*,-9%,?
CCOc1cc(/C=N/Nc2ccc(C(=O)O)cc2)ccc1OC(=O)c1ccccc1C,35µM*,-13%,?,?,?,7%

# Source: PubChem BioAssay (National Center for Advancing Translational Sciences (NCATS))
